Results on 27 compounds are retold here after PubChem BioAssay (Tox21).

Molecules are shown by their SMILES. Inconclusive results are not listed. A number with no mark means an inactive call. Activity calls are given as the source filed them. Calls come from the whole dose curve; as a rule, active = well fitted activation curve with a large enough effect in the repeat runs; inconclusive = weak or mixed curves; inactive = no such curve, though single readings can be large or run the other way.
% is set by controls: 0 for no effect and ±100 for the full control effect; potency is the fitted concentration of half-maximal effect.

The target in this experiment is Nuclear receptor subfamily 1 group I member 2 (Rattus norvegicus) (UniProt Q9R1A7). As to the kind of experiment: Rat pregnane X receptor (rPXR) activation by small molecules, qHTS assay (AID 1346983). Note: nearly all actives have a fitted effect of over 20% in size. The note with it: rPXR luciferase reporter cells, One-Glo luminescence, 24 h; max activation: hits give high values. An outline of the steps: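 Cell-based rPXR luciferase reporter assay, 2,000 cells per well, rested 5hr at 37 C before compound addition in DMSO, then 24 hr at 37 C. One-Glo reagent was added and luminescence read after 30 min at room temperature.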
Sequence of Nuclear receptor subfamily 1 group I member 2 (Rattus norvegicus) (Q9R1A7 whole entry, looked up): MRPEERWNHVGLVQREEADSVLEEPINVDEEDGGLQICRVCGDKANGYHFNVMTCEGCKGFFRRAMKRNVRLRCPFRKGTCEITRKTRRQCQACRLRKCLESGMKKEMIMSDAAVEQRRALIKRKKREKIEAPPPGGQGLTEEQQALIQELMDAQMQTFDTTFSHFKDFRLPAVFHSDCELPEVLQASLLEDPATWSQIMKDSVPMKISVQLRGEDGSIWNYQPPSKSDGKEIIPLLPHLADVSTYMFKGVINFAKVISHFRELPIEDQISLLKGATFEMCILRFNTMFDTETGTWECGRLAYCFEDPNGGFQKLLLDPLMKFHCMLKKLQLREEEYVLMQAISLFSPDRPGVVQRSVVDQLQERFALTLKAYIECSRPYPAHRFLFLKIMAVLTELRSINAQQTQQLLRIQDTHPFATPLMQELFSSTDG
In general terms: Quantitative high-throughput screening tests each substance at several concentrations.
On to `Nc1nc(=O)n([C@@H]2CS[C@H](CO)O2)cc1F`, for which the max activation is 2.33%.
On to `CO[C@H]1C[C@@H]2CC[C@@H](C)[C@@](O)(O2)C(=O)C(=O)N2CCCC[C@H]2C(=O)O[C@H]([C@H](C)C[C@@H]2CC[C@@H](OC(=O)C(C)(CO)CO)[C@H](OC)C2)CC(=O)[C@H](C)/C=C(\C)[C@@H](O)[C@@H](OC)C(=O)[C@H](C)C[C@H](C)/C=C/C=C/C=C/1C`, for which the max activation was 0.976%.
Turning to `O=C1NCCN1c1ncc([N+](=O)[O-])s1`, the max activation is -1.52%.
In the case of `CC(/C=C/C=C(\C)C(=O)O[C@@H]1O[C@H](CO[C@@H]2O[C@H](CO)[C@@H](O)[C@H](O)[C@H]2O)[C@@H](O)[C@H](O)[C@H]1O)=C\C=C\C=C(C)\C=C\C=C(/C)C(=O)O[C@@H]1O[C@H](CO[C@@H]2O[C@H](CO)[C@@H](O)[C@H](O)[C@H]2O)[C@@H](O)[C@H](O)[C@H]1O`, the max activation was -0.182%.
Consider `CNC(=O)[C@H](Cc1c[nH]c2ccccc12)NC(=O)[C@@H](CC(=O)NO)CC(C)C`, for which the max activation is 15%.
Consider `CN[C@@H]1[C@H](O[C@H]2[C@H](O[C@H]3[C@H](O)[C@@H](O)[C@H](N=C(N)N)[C@@H](O)[C@@H]3N=C(N)N)O[C@@H](C)[C@]2(O)CO)O[C@@H](CO)[C@H](O)[C@H]1O`, for which the max activation was -1.72%.
As to `CC(C)(C)NCC(O)c1ccc(O)c(CO)n1` (configuration not stated), the max activation was -0.193%.
For the compound `CCC(=O)O[C@]1(C(=O)CCl)[C@@H](C)C[C@H]2[C@@H]3C[C@H](F)C4=CC(=O)C=C[C@]4(C)[C@@]3(F)[C@@H](O)C[C@@]21C`, the Potency is 0.447 µM (active).
As for `NCCCC[C@H](N)C(=O)O`, the max activation was -0.992%.
For the compound `COc1cc2c(cc1OC)CC(=O)N(CCCN(C)C[C@H]1Cc3cc(OC)c(OC)cc31)CC2`, the max activation was -0.416%.
Turning to `CCCCC/C=C\C/C=C\C/C=C\CCCCC(=O)O`, the max activation is -0.879%.
For `NC(=O)c1ccc[n+]([C@@H]2O[C@H](COP(=O)([O-])OP(=O)(O)OC[C@H]3O[C@@H](n4cnc5c(N)ncnc54)[C@H](O)[C@@H]3O)[C@@H](O)[C@H]2O)c1`, the max activation is -1.3%.
As to `C=C1C(=O)O[C@H]2[C@H]1CC/C(C)=C\CC[C@@]1(C)O[C@@H]21`, the max activation is -19.8%.
For the compound `C#C[C@]1(O)CC[C@H]2[C@@H]3CCC4=CC(=O)CC[C@@H]4[C@H]3C(=C)C[C@@]21CC`, the Potency was 7.94 µM (active).
As to `CN1CCN(C(c2ccccc2)c2ccc(Cl)cc2)CC1` (configuration not stated), the max activation is -0.288%.
`CC(C)(C)C(=O)OCOC(=O)[C@@H]1N2C(=O)[C@@H](N=CN3CCCCCC3)[C@H]2SC1(C)C`: the max activation is -0.301%.
As to `CCCOc1ccc2nc(NC(=O)OC)sc2c1`, the Potency was 2.51 µM (active).
For the compound `O=C1CCC(=O)N1CO`, the max activation was -2.21%.
Still for that read-out and setting: in the case of `C=Cc1c(C)c2cc3nc(cc4[nH]c(cc5nc(cc1[nH]2)C(C)=C5CCC(=O)OC)c(CCC(=O)O)c4C)[C@@]1(C)C3=CC=C(C(=O)OC)[C@H]1C(=O)OC` it was -3.53%; in that of `Cc1ccc(S(=O)(=O)NC(=O)N[C@@H](C)Cc2ccccc2)cc1`, 4.79%; in that of `CC(C)N=c1cc2n(-c3ccc(Cl)cc3)c3ccccc3nc-2cc1Nc1ccc(Cl)cc1`, -3.58%.
On to `NC(=O)OC[C@@H]1[C@H](NC(=O)/C(=N\OCC(=O)O)c2csc(N)n2)C(=O)N1S(=O)(=O)O`, for which the max activation is -2.39%.
Take `C#C[C@]1(O)CC[C@H]2[C@@H]3CCC4=CCCC[C@@H]4[C@H]3C(=C)C[C@@]21CC`: the max activation was -4.59%.
As for `COc1cc(C)c(/C=C/C(C)=C/C=C/C(C)=C/C(=O)O)c(C)c1C`, the max activation was -4.44%.
Turning to `C=C1CC[C@@H]2[C@](C)(CO)[C@H](O)CC[C@@]2(C)[C@@H]1C/C=C1/C(=O)OC[C@H]1O`, the max activation is -5.66%.
In the case of `CC1=C(/C=C/C(C)=C/C=C/C(C)=C/C(=O)Oc2c(C)c(C)c3c(c2C)CC[C@@](C)(CCC[C@H](C)CCC[C@H](C)CCCC(C)C)O3)C(C)(C)CCC1`, the max activation was -1.27%.
Regarding `C#C[C@]1(O)CC[C@H]2[C@@H]3CCC4=C/C(=N/O)CC[C@@H]4[C@H]3CC[C@@]21CC`, the max activation is 6.76%.
